In the library only some 1.3% were active in any assay of this set; here they are far more common.
RE007 growth inh: less growth of the S. pombe RE007 Vpr strain; S. pombe RE007 Vpr strain, BacTiter-Glo ATP luminescence, 24 h; Potency, µM (doses to about 92.2 µM), for inactives: at the top dose activity change, negative = less growth, hits mostly inhibitors; hit rate 0.21% among 360,000; AID 651644; active = well fitted falling curve with a large enough effect; inconclusive = small, poorly fitted or top-dose-only effect; inactive = no such curve, though single readings can be large or run the other way; note: nearly all actives have a fitted effect of over 50% in size
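Fission yeast RE007 carrying one integrated HIV-1 vpr copy, seeded at OD 0.01 in PMG+AL medium with 23 nL pinned compound. Grown 24 h at 30 degrees; viability read by BacTiter-Glo luminescence after 5 min.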
VACV mCherry inh: vaccinia inhibition (mCherry reporter) | hit rate 0.63% among 310,000 | Potency, µM (top dose mostly 36.5 µM), for inactives: at the top dose activity change, negative = inhibition, hits mostly inhibitors | Vaccinia virus mCherry reporter infection, fluorescence; calls by dose curve; tested in A549 cells; note: nearly all actives have a fitted effect of over 35% in size
VACV Venus inh: vaccinia inhibition (Venus reporter). Vaccinia virus Venus reporter expression, fluorescence. Potency, µM (top dose mostly 36.5 µM), for the others: at the highest dose activity change, negative = inhibition, usual class: inhibitors. hit rate 0.46% among 330,000. AID 720580; calls by dose curve; tested in A549 cells; note: nearly all actives have a fitted effect of over 30% in size
AMA1-RON2 inh: AMA1-RON2 (P. falciparum) interaction inhibition; hit rate 0.2% among 360,000; AlphaScreen AMA1-biotinylated RON2 peptide binding; Potency, µM (top dose mostly 58.2 µM), without a hit: top-dose activity change, negative = inhibition, hits mostly inhibitors;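 note: 0% = vehicle wells and -100% = peptide control; nearly all actives have a fitted effect of over 45% in size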
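AMA1 (3D7) with his tag at 25 nM final met compounds first, then biotinylated RON2 peptide at 25 nM; detection used donor plus acceptor beads, 10 µg/mL apiece, read by AlphaScreen after 30 min at room temperature.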
LmPK inh: blocks Leishmania mexicana pyruvate kinase activity | Q27686 | purified LmPK, Kinase-Glo ATP luminescence, 1 h | Potency, µM (titrated, usually from 57.5 µM), without a hit: at the top dose activity change, negative = inhibition, hits mostly inhibitors | hit rate 0.37% among 290,000
Target sequence (Q27686 whole entry, looked up): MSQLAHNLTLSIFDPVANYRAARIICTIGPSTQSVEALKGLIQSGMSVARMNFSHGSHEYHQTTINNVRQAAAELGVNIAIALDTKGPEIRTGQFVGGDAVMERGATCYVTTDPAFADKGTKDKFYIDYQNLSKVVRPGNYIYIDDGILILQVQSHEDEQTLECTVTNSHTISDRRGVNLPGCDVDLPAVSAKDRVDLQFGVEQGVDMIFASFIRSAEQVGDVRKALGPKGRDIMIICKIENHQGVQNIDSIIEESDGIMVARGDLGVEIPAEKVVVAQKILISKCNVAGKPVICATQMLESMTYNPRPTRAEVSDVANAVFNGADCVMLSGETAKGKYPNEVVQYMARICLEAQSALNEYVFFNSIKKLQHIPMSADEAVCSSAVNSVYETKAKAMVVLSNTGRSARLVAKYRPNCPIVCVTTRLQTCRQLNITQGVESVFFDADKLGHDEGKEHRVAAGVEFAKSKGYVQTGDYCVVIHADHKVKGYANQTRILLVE
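In 50 mM imidazole pH 7.2 with 7 mM MgCl2, LmPK (0.1 nM) turned over PEP (0.5 mM) and ADP (0.1 mM) for 1 h at room temperature. Luciferase read-out of ATP.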
Tb PYK inh: blocks Trypanosoma brucei pyruvate kinase | TbPYK enzyme, Kinase-Glo Plus ATP luminescence, 45 min | hit rate 0.12% among 410,000 | Potency, µM (series often up to 76.8 µM), for the others: at the top dose activity, negative = inhibition, hits mostly inhibitors | AID 624173; note: nearly all actives have a fitted effect of over 50% in size
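Enzyme and substrate buffer are dispensed first and compound is pin-transferred. ADP at 130 uM final then starts the reaction, which runs 45 min at room temperature. Detection reagent is added for 10 min before luminescence is imaged.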
Active calls of the source: *; i = inactive; ? = inconclusive; / = no result shown; ! = not confirmed by another sample; [ ] = another dose, or the depositor's remark. Unless noted, calls come from the whole dose curve; as a rule, active = well fitted curve in the direction sought with a large enough effect; inconclusive = small, poorly fitted or top-dose-only effect, or another doubt; inactive = no such curve, though single readings can be large; an effect the other way counts as inactive or inconclusive. Unless noted, % is set by controls: 0 for no effect and ±100 for the full control effect; potency is the fitted concentration of half-maximal effect.

SMILES	RE007 growth inh	VACV mCherry inh	VACV Venus inh	AMA1-RON2 inh	LmPK inh	Tb PYK inh
CSc1ccc(-c2ccc(C(=O)NCC3CCCO3)c(N3CCC(O)CC3)n2)cc1 (centres undefined)	/	-12.5%	4.9%	/	/	/
Cc1c(C(=O)N2CCCCC2)sc2ncnc(NCCc3ccccn3)c12	/	-20.5%	-19.7%	/	/	/
Cc1ncc2c(c1CNC(=O)c1ccc3c(c1)OCO3)CCN(C(=O)c1csc3c1CCCC3)C2	/	-14.6%	-6.2%	/	/	/
O=C1C(=Cc2ccc(Cl)cc2)CCc2ccccc21	-19.4%	2.4%	9.1%	-3.2%	/	?
O=C(Oc1cccc2cccnc12)c1cccc(N2C(=O)C3C4CCC(C4)C3C2=O)c1 (centres undefined)	15.8µM*	?	?	60.6%	1.0%	?
CCC(=O)NC(c1ccc(C)cc1)c1cc([N+](=O)[O-])c2cccnc2c1O (centres undefined)	-9.3%	11.2µM*	?	27.0%[11.6 µM]	-1.4%	?
COc1ccc(C(=O)C2C(=O)C(=O)N(Cc3ccco3)C2c2cccs2)cc1 (centres undefined)	/	8.7%	-5.6%	/	/	/
O/N=C/c1ccccc1OCc1ccccc1Cl	44.7µM*	-29.1%	-27.8%	12.2%	1.2%	17.9%
C/C(CCc1oc2c(Br)cc(Br)cc2c1-c1ccc(C)o1)=N\O	-14.6%	i	-2.1%	3.77µM*	-12.1%	-17.2%
CN(C)c1ccc(-c2ccnc3c2CC(C)(C(=O)Nc2cccc(N(C)C)c2)O3)cc1 (centres undefined)	-12.9%	2.6%	3.1%	17.8µM*	/	-6.5%
CC1CCOC(c2coc3ccccc3c2=O)O1 (centres undefined)	-28.1%	i	-9.6%	-5.2%	?	-2.4%
COc1cc(CC(C)N)c(OC)cc1C (centres undefined)	/	/	/	/	/	-8.8%[157 µM]
Cc1nonc1CN(C)C(=O)C1CC12CCN(C(=O)/C=C/c1cccc(Cl)c1)CC2 (centres undefined)	/	-0.1%	-10.1%	/	/	/
CC(=O)Nc1ccc(NC(=O)C(C)OC(=O)/C=C/c2cn(-c3ccccc3)nc2-c2cccnc2)cc1 (centres undefined)	-1.6%	12.6µM*	?	2.7%	3.4%	-13.3%
c1coc(CNc2ncnc3[nH]ncc23)c1	-13.2%	6.31µM*!	?	-1.4%	-4.2%	2.5%
CCCCCCCCCCCCCCCCCCOP(=O)([O-])OC1CC[N+](C)(C)CC1	/	/	/	/	/	4.2%[33.2 µM]
COC(=O)C1=C(c2cccc(OCc3ccccc3)c2)C[C@@H]2CC[C@H]1N2C(=O)NCc1ccc(C(C)(C)C)cc1	0.0%	?	?	-8.2%	/	-5.2%
COc1ccc(CCn2c(=S)[nH]c(=O)c3[nH]cnc32)cc1OC	/	i	-11.3%	/	/	/
CCN1/C(=C/C=C/c2oc3ccc4ccccc4c3[n+]2CC)Oc2ccc3ccccc3c21	12.6µM*	50.8%	i	?	-16.5%	-13.6%
C#CCOCCOCCOCCNc1nc(N2CCN(C(=O)CCCCCCCCCCNC(=O)[C@@H](CCSC)n3cc(CCO)nn3)CC2)nc(N2CCN(C(=O)CCCCCCCCCCNC(=O)[C@@H]([C@H](C)O)n3cc(C)nn3)CC2)n1	-14.8%	-0.6%	?	-1.1%	/	-5.7%
NC(=S)N/N=C\c1ccc(-c2cccc(Cl)c2Cl)o1	-20.4%	/	6.31µM*	2.9%	-0.5%	-24.7%
COc1cc2c(cc1OC)-c1n[nH]c(=S)n1C(C)(C)C2	4.0%	-0.2%	6.0%	49.5%	17.8µM*	?
CCN(CC)c1ccc(/C=C2\CCC(/C=C(/C#N)C(=O)Nc3ccccc3F)=C2N2CCOCC2)cc1	-9.6%	36.3%	113.8%	-15.9%	/	-10.5%
Oc1cc(-c2nc3ccccc3s2)cc2c1OCCN(Cc1cccn1-c1ccc(Cl)cn1)C2	/	-7.4%	-0.9%	/	/	/
C=CCC1(O)CCC2C3CCC4=CC(=O)CCC4=C3C=CC21C (centres undefined)	/	/	/	/	/	-15.6%
SMILES	RE007 growth inh	VACV mCherry inh	VACV Venus inh	AMA1-RON2 inh	LmPK inh	Tb PYK inh
Nc1ccn(C2OC(CO)C(O)C2O)c(=O)n1 (centres undefined)	/	0.0891µM*!	-25.5%	/	/	/
COc1cc(/C=C/C(C)=NNc2ccccc2)ccc1O	4.3%	3.55µM*	-20.8%	-0.4%	/	-4.4%
COc1ccc2sc(-c3ccccc3OC)c(-c3ccc(SC)cc3)c2c1	2.6%	0.5%	5.3%	-18.4%	/	-0.9%
CCN1C(=O)CC(C(C)C)N(C2CCCC2)c2nc(Nc3ccc(C(=O)NC4CCN(C)CC4)cc3OC)ncc21 (centres undefined)	-8.4%	?	10µM*	-2.3%	/	-5.2%
CC[C@H](CC[C@@H](C)[C@H]1CC[C@H]2[C@@H]3CC=C4C[C@@H](O)CC[C@]4(C)[C@H]3CC[C@]12C)C(C)C	/	i	0.0%	/	/	/
COc1ccc(C[C@H](N)C(=O)N[C@H]2[C@@H](O)[C@H](n3cnc4c(N(C)C)ncnc43)O[C@@H]2CO)cc1	-3.8%[18.4 µM]	1.26µM*	1.58µM*	26.4%	/	-4.4%
O=c1c2ccccc2sn1-c1ccc(Cl)cc1Cl	44.7µM*	-0.9%	-28.2%	0.0%	/	17.8µM*
COc1ccc(CCn2c(-c3ccc(C(C)(C)C)cc3)n[nH]c2=S)cc1OC	2.4%	-2.8%	-10.2%	47.3%	0.2%	14.1µM*
Cc1ccc(-c2nc3scc(CCNS(=O)(=O)c4ccc(C)c(C)c4)n3n2)cc1	/	-6.5%	-13.0%	/	/	-9.9%
CCN1C(=O)C(CC(=O)Nc2ccc(OC)cc2)N(Cc2cccnc2)C1=S (centres undefined)	-10.2%	-13.7%	-11.8%	11.9µM*	0.7%	-7.1%
CCCCn1c(/C=N/Nc2nc3ccccc3[nH]2)nc2ccccc21	11.4%	?	11.2µM*	3.5%	4.9%	-11.2%
Cn1c(=O)[nH]c(=O)c2c1nc(Sc1nc3ccccc3s1)n2Cc1ccccc1	?	/	3.98µM*	-5.5%	6.4%	-11.1%
Cc1ccccc1C1(CC(=O)N2CCOCC2)CC(=O)N(Cc2cccnc2)C1=O (centres undefined)	/	-5.5%	0.2%	/	/	/
CC(=O)ON(C(C)=O)c1ccc(/C=C2/C=Cc3ccccc32)cc1	/	-1.6%	-22.1%	/	/	/
COc1ccc(-c2csc(NC(=O)c3ccccc3NS(=O)(=O)c3ccc(C)cc3)n2)cc1	10.5%	11.2µM*	?	-21.9%	1.5%	2.1%
O=c1c2ccccc2sn1-c1ccc(S(=O)(=O)N2CCOCC2)cc1	/	-1.3%	-9.8%	/	/	/
O=C(O)c1cc(O)c2c(c1)[C@H]([C@H]1c3cc(C(=O)O)cc(O)c3C(=O)c3c(O[C@@H]4O[C@H](CO)[C@@H](O)[C@H](O)[C@H]4O)cccc31)c1cccc(O[C@@H]3O[C@H](CO)[C@@H](O)[C@H](O)[C@H]3O)c1C2=O	/	-9.7%	2.8%	/	/	/
Cc1ccc(S(=O)(=O)N(Cc2n[nH]c(=S)n2-c2ccccc2)c2ccccc2)cc1	9.9%	i	-9.2%	65.6%	-23.6%	7.94µM*
CC(=O)Oc1ccc2ccccc2c1C(NC(=O)Cc1ccccc1)c1ccc(Cl)cc1 (centres undefined)	-7.7%	28.2µM*	?	-10.5%	-0.7%	0.4%

Bioassay records: PubChem BioAssay, National Center for Advancing Translational Sciences (NCATS)
